# Measurements reported in PubChem BioAssay (Tox21).
# Values joined by “and” are separate entries in the source; they are usually repeats but may differ in a detail not shown here. Equal entries are not always repeated. Records with an inconclusive call do not appear. Entries that show only a call come without a potency. Some compounds were tested as several samples or in several runs, with calls that do not always agree. Active and inactive are the calls of the source. Unless noted, calls follow the shape of the dose curve; as a rule, active = well fitted curve in the direction sought with a large enough effect in the repeat runs; inconclusive = weak or mixed curves; inactive = no such curve, though single readings can be large; an effect the other way counts as inactive or inconclusive.
# Assays:
# [1] = qHTS assay to identify small molecule agonists of the vitamin D receptor (VDR) signaling pathway - cell viability counter screen (AID 743224); also: series mostly up to about 63 µM; nearly all actives have a fitted effect of over 50% in size
# In short: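 In parallel with the bla FRET readout, cytotoxicity toward VDR-bla cells after 16 h compound exposure was assessed by CellTiter-Glo, with luminescence recorded after a 30 min room-temperature incubation.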
# [2] = qHTS assay to identify small molecule antagonists of the vitamin D receptor (VDR) signaling pathway - cell viability counter screen (AID 743225); also: nearly all actives have a fitted effect of over 50% in size
# In short: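 Same-well multiplex: following 16 h treatment of HEK 293T cells carrying a UAS-driven beta-lactamase reporter with compound and agonist (3 nM final), and a 2 h FRET substrate step, CellTiter-Glo was added and luminescence read after 30 min.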
# [3] = qHTS assay to identify small molecule agonists of the NFkB signaling pathway (AID 1159509; active = well fitted curve in the direction sought with a large enough effect in the signal ratio in the repeat runs, not every such curve was filed as active; the % refers to the signal ratio; also: series mostly up to about 61 µM)
# In short: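 Beta-lactamase reporter assay run in quantitative high-throughput format on an NF-kB-responsive ME-180 line, with 5 hr compound treatment and a FRET-based blue/green fluorescence readout.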
# [4] = qHTS assay to identify small molecule agonists of the NFkB signaling pathway - cell viability counter screen (AID 1159515; calls by dose curve; also: series mostly up to about 61 µM; nearly all actives have a fitted effect of over 55% in size)
# In short: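 Plate 2,000 NFkB-bla ME-180 cells/well; incubate overnight. Add compounds, 5 hr at 37 C. Add FRET substrate, 1.5 hr RT. Add CellTiter-Glo, 30 min RT; read luminescence.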
# [5] = qHTS assay to identify small molecule agonists of the endoplasmic reticulum stress response signaling pathway (AID 1159516; active = well fitted activation curve with a large enough effect in the signal ratio in the repeat runs, not every such curve was filed as active; the % refers to the signal ratio)
# In short: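 Beta-lactamase expression from the ER stress response element in HeLa reporter cells is quantified with the LiveBLAzer B/G FRET substrate, read at 405 nm excitation after 2 hr at room temperature, following 5 hr compound treatment at 37 C.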
# [6] = qHTS assay to identify small molecule agonists of the endoplasmic reticulum stress response signaling pathway - cell viability counter screen (AID 1159517; calls by dose curve; also: series mostly up to about 61 µM; nearly all actives have a fitted effect of over 50% in size)
# In short: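 After overnight attachment, ESRE-bla HeLa cells were treated with Tox21 library compounds for 5 hr. CellTiter-Glo luminescence, read 30 min post-addition at room temperature, reported viability.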
# [7] = qHTS assay to identify small molecule antagonists of the retinoid-related orphan receptor gamma (ROR-gamma) signaling pathway - cell viability counter screen (AID 1159520); also: nearly all actives have a fitted effect of over 50% in size
# In short: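 Cytotoxicity was read from cellular ATP (CellTiter-Glo luminescence) after 16 hr at 37 C with 1 uM doxycycline induction. The inducer was added 2 hr after compound transfer to Tet-on ROR gamma CHO cells.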
# [8] = biological target: Nuclear receptor ROR-gamma (Homo sapiens) (UniProt P51449); experiment: qHTS assay to identify small molecule antagonists of the retinoid-related orphan receptor gamma (ROR-gamma) signaling pathway (AID 1159521)
# In short: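 Inducible-expression reporter assay: doxycycline (1 uM final) switched on RORγ in CHO cells bearing a ROR response element-luciferase construct, with test compounds present from 2 h beforehand. Decreased luminescence after 16 h defined antagonist activity.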
# [9] = qHTS assay to identify small molecule agonists of the AP-1 signaling pathway - cell viability counter screen (AID 1159525; calls by dose curve; also: nearly all actives have a fitted effect of over 55% in size)
# In short: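 Intracellular ATP by Cell Titer Glo luminescence (30 min, RT) in the same ME-180 AP-1-bla wells after the 5 h compound exposure at 37 °C. Normalised to tetra n-octyl ammonium bromide and DMSO controls.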
# [10] = qHTS assay to identify small molecule agonists of the AP-1 signaling pathway (AID 1159526; calls by dose curve)
# [11] = biological target: Retinoic acid receptor RXR-alpha (Homo sapiens) (UniProt P19793); experiment: qHTS assay to identify small molecule agonists of the RXR signaling pathway (AID 1159527; calls by dose curve; also: nearly all actives have a fitted effect of over 35% in size; also: potency is read from the fitted curve at half-maximal effect)
# Sequence of Retinoic acid receptor RXR-alpha (Homo sapiens) (P19793 whole entry, looked up): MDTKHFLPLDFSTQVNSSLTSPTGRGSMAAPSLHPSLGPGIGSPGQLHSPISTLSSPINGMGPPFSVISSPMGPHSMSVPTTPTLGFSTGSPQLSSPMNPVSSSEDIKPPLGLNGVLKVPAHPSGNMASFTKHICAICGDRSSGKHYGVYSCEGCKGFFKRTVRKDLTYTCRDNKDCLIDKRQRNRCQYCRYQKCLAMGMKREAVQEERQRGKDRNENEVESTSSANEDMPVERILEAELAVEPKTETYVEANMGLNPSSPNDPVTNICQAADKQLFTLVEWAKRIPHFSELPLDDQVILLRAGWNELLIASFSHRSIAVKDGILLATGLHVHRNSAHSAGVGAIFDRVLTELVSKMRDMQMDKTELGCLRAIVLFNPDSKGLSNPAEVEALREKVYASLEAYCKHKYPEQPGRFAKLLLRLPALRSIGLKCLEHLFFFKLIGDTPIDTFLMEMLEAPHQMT
# In short: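 Compounds in DMSO were added to RXR-alpha-UAS-bla HEK 293T cells kept in 2% charcoal-stripped serum, and incubated 16 hr at 37 C with 5% CO2. Reporter signal came from a 2 hr B/G FRET substrate step.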
# [12] = qHTS assay to identify small molecule agonists of the RXR signaling pathway - cell viability counter screen (AID 1159529)
# In short: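 Counter screen: CellTiter-Glo luminescence. Cells: RXR-alpha-UAS-bla HEK 293T. Medium: 2% charcoal-stripped FBS. Treatment: 16 h, 37 C. Reagent incubation: 30 min, RT.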
# [13] = qHTS assay to identify small molecule antagonists of the retinoid acid receptor (RAR) signaling pathway - cell viability counter screen (AID 1159551); also: nearly all actives have a fitted effect of over 35% in size
# In short: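 Viability of C3RL4 cells is quantified from ATP by luminescence after 6 h treatment at 37 C with compounds and 1 uM retinol.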
# [14] = qHTS assay to identify small molecule agonists of the retinoic acid receptor (RAR) signaling pathway (AID 1159553)
# In short: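 Compounds dissolved in DMSO were pinned onto C3RL4 cells seeded the previous day, and plates were held 6 hr at 37 C. RARE-driven luciferase output was then read by luminescence.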
# [15] = qHTS assay to identify small molecule antagonists of the estrogen related receptor (ERR) signaling pathway - cell viability counter screen (AID 1224818);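 also: series mostly up to about 46 µM; viability measured after 17.5 h of compound exposure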
# In short: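 Cytotoxicity check run alongside the ERR antagonist screen: cells exposed to test compounds 17.5 h at 37 C, viability taken as CellTiter-Fluor fluorescence intensity.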
# [16] = qHTS assay to identify small molecule antagonists of the estrogen related receptor signaling pathway with the pleiotropic PPARgamma coactivator (PGC) cell viability counter screen (AID 1224822;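 also: series mostly up to about 46 µM; viability read after 17.5 h compound exposure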)
# In short: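 Viable cell signal (CellTiter-Fluor, 30 min, 37 C/5% CO2) was measured in PGC/ERR cells after a 17.5 h compound incubation.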
# [17] = qHTS assay to identify small molecule antagonists of the retinoic acid receptor (RAR) signaling pathway (AID 1159552; also: nearly all actives have a fitted effect of over 50% in size)
# In short: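 Antagonism of retinol-induced RARE reporter activity was measured in C3RL4 cells. Exposure to compounds and 1 uM final retinol lasted 6 hr at 37 C, with luminescence as endpoint.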
compound,measurement,setting,value
CC(C(=O)O)c1ccc(CC2CCCC2=O)cc1 (stereo not given),Potency,[1],inactive
same,Potency,[2],inactive
same,outcome,[3],inactive
same,outcome,[4],inactive
same,outcome,[5],inactive
same,outcome,[6],inactive
same,outcome,[7],inactive
same,Potency,[8],inactive
same,Potency,[9],inactive
same,outcome,[10],inactive
same,Potency,[11],inactive
same,Potency,[12],inactive
same,outcome,[13],inactive
same,Potency,[14],inactive
same,outcome,[15],inactive
same,outcome,[16],inactive
O=C1CC2CC1C1CCCC21 (stereo not given),Potency,[1],inactive
same,outcome,[3],inactive
same,outcome,[4],inactive
same,outcome,[5],inactive
same,outcome,[6],inactive
same,outcome,[7],inactive
same,Potency,[8],inactive
same,Potency,[9],inactive
same,outcome,[10],inactive
same,Potency,[12],inactive
same,outcome,[13],inactive
same,Potency,[17],inactive
same,Potency,[14],inactive
CC[N+](C)(C)c1cccc(O)c1,Potency,[1],inactive
same,Potency,[2],inactive
same,outcome,[3],inactive
same,outcome,[4],inactive
same,outcome,[5],inactive
same,outcome,[6],inactive
same,outcome,[7],inactive
same,Potency,[8],inactive
same,Potency,[9],inactive
same,outcome,[10],inactive
same,Potency,[12],inactive
same,outcome,[13],inactive
same,Potency,[17],inactive
same,Potency,[14],inactive
same,outcome,[15],inactive
same,outcome,[16],inactive
Nc1c[n+](N2CCOCC2)no1,Potency,[1],inactive
same,Potency,[2],inactive
same,outcome,[3],inactive
same,outcome,[4],inactive
same,outcome,[5],inactive
same,outcome,[6],inactive
same,outcome,[7],inactive
same,Potency,[8],inactive
same,Potency,[9],inactive
same,outcome,[10],inactive
same,Potency,[11],inactive
same,Potency,[12],inactive
same,outcome,[13],inactive
same,Potency,[14],inactive
CC(C)=CCCC(C)CC(=O)O (stereo not given),Potency,[1],inactive
same,outcome,[3],inactive
same,outcome,[4],inactive
same,outcome,[5],inactive
same,outcome,[6],inactive
same,outcome,[7],inactive
same,Potency,[8],inactive
same,Potency,[9],inactive
same,outcome,[10],inactive
same,Potency,[11],inactive
same,Potency,[12],inactive
same,outcome,[13],inactive
N=c1nc(N2CCCCC2)cc(N)n1O,Potency,[1],inactive
same,Potency,[2],inactive
same,outcome,[3],inactive
same,outcome,[4],inactive
same,outcome,[5],inactive
same,outcome,[6],inactive
same,outcome,[7],inactive
same,Potency,[8],inactive
same,Potency,[9],inactive
same,outcome,[10],inactive
same,Potency,[11],inactive
same,Potency,[12],inactive
same,outcome,[13],inactive
same,outcome,[15],inactive
same,outcome,[16],inactive
CC(C)(O)C#CC(C)(C)O,Potency,[1],inactive
same,Potency,[2],inactive
same,outcome,[3],inactive
same,outcome,[4],inactive
same,outcome,[5],inactive
same,outcome,[6],inactive
same,outcome,[7],inactive
same,Potency,[8],inactive
same,Potency,[9],inactive
same,outcome,[10],inactive
same,Potency,[11],inactive
same,Potency,[12],inactive
same,outcome,[13],inactive
same,Potency,[17],inactive
CCOc1ccc(C(=O)OCCN(CC)CC)cc1,Potency,[1],inactive
same,Potency,[2],inactive
same,outcome,[3],inactive
same,outcome,[4],inactive
same,outcome,[5],inactive
same,outcome,[6],inactive
same,outcome,[7],inactive
same,Potency,[8],inactive
same,Potency,[9],inactive
same,outcome,[10],inactive
same,Potency,[11],inactive
same,Potency,[12],inactive
same,outcome,[13],inactive
same,Potency,[14],inactive
CCN1CCC[C@H]1CNC(=O)c1c(O)c(Cl)cc(Cl)c1OC,Potency,[1],inactive
same,Potency,[2],inactive
same,outcome,[3],inactive
same,outcome,[4],inactive
same,outcome,[5],inactive
same,outcome,[6],inactive
same,outcome,[7],inactive
same,Potency,[8],inactive
same,Potency,[9],inactive
same,outcome,[10],inactive
same,Potency,[12],inactive
same,outcome,[13],inactive
same,Potency,[17],inactive
same,Potency,[14],inactive
same,outcome,[15],inactive
same,outcome,[16],inactive
C=COCC1CCC(CO)CC1 (stereo not given),Potency,[1],inactive
same,Potency,[2],inactive
same,outcome,[3],inactive
same,outcome,[4],inactive
same,outcome,[5],inactive
same,outcome,[6],inactive
same,outcome,[7],inactive
same,Potency,[8],inactive
same,Potency,[9],inactive
same,outcome,[10],inactive
same,Potency,[11],inactive
same,Potency,[12],inactive
same,outcome,[13],inactive
same,Potency,[17],inactive
C[N+](C)(C)CCCCCC[N+](C)(C)C,Potency,[1],inactive
same,Potency,[2],inactive
same,outcome,[3],inactive
same,outcome,[4],inactive
same,outcome,[5],inactive
same,outcome,[6],inactive
same,outcome,[7],inactive
same,Potency,[8],inactive
same,Potency,[9],inactive
same,outcome,[10],inactive
same,Potency,[11],inactive and 10.7 µM (active)
same,Potency,[12],inactive
same,outcome,[13],inactive
same,Potency,[14],inactive
same,outcome,[15],inactive
same,outcome,[16],inactive
CC(C)NCCCC1(C(N)=O)c2ccccc2-c2ccccc21,Potency,[1],inactive
same,Potency,[2],inactive
same,outcome,[3],inactive
same,outcome,[4],inactive
same,outcome,[5],inactive
same,outcome,[6],inactive
same,outcome,[7],inactive
same,Potency,[8],inactive
same,Potency,[9],inactive
same,outcome,[10],inactive
same,Potency,[11],inactive
same,Potency,[12],inactive
same,outcome,[13],inactive
same,Potency,[17],inactive
NCCCNCCSP(=O)(O)O,"activity change, negative = cytotoxicity",[1],6.38% [at 13.2 µM] (inactive)
same,"viability change, negative = cytotoxic",[2],2.84% [at 6.95 µM] (inactive)
same,activation,[3],0.134% [at 6.95 µM] (inactive)
same,"activity, negative = cytotoxic",[4],0.56% [at 6.95 µM] (inactive)
same,activation,[5],0.0202% [at 6.95 µM] (inactive)
same,"activity change, negative = cytotoxicity",[6],10.1% [at 6.95 µM] (inactive)
same,"activity, negative = cytotoxicity",[7],4.74% [at 8.39 µM] (inactive)
same,"activity change, negative = inhibition",[8],18.8% [at 8.39 µM] (inactive)
same,"viability change, negative = cytotoxic",[9],-1.42% [at 6.97 µM] (inactive)
same,activation,[10],-2.28% [at 6.97 µM] (inactive)
same,"activity change, negative = cytotoxicity",[12],8.34% [at 6.97 µM] (inactive)
same,"activity change, negative = cytotoxicity",[13],1.85% [at 8.39 µM] (inactive)
same,"activity, negative = inhibition",[17],8.45% [at 8.39 µM] (inactive)
same,activation,[14],-0.783% [at 8.36 µM] (inactive)
same,outcome,[15],inactive
same,outcome,[16],inactive
